# Bioassay records (PubChem)
# This is a sample that favours compounds with a hit; in the whole collection about 6% have one here.
# D3 antag = antagonists of human D3 dopamine receptor. D3R cells, DiscoveRx beta-arrestin luminescence, antagonist mode; active compounds read low. AID 652054. max response, negative = inhibition, %. P35462. 360,000 compounds, 2.5% hits; in the data active = max response below about -50%; inconclusive = no clear call, values can overlap the other calls; note: % is set by controls: 0 for no effect and ±100 for the full control effect
#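 Cells plated overnight at 1500 cells/well, then exposed to library compounds with dopamine controls for 90 minutes at 37 degrees C. DiscoveRx reagent added for 30–60 minutes at room temperature; luminescence read, quantitative HTS format.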
# DRD3 agonist = D3 dopamine receptor (human) agonism; D3R DiscoveRx beta-arrestin cells, luminescence, 90 min; 410,000 compounds, 0.58% hits; AID 652048; max activation, %; P35462; in the data active = max activation above about 30%; note: 0% is about no effect
#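 Agonist-mode cell screen: cells plated at 1500/well and incubated overnight at 37 °C, then exposed to library compounds for 90 min at 37 °C. Detection reagent was added for 30–60 min at room temperature, and luminescence was read.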
# D1 ag = agonists of human D1 dopamine receptor; activation, % at 2 µM; 360,000 compounds, 1% hits; HEK293 T-REx D1 cells, calcium flux, agonist mode; P21728; in the data active = activation above about 30%; note: 0% is about no effect
# Target sequence (P21728 whole entry, looked up): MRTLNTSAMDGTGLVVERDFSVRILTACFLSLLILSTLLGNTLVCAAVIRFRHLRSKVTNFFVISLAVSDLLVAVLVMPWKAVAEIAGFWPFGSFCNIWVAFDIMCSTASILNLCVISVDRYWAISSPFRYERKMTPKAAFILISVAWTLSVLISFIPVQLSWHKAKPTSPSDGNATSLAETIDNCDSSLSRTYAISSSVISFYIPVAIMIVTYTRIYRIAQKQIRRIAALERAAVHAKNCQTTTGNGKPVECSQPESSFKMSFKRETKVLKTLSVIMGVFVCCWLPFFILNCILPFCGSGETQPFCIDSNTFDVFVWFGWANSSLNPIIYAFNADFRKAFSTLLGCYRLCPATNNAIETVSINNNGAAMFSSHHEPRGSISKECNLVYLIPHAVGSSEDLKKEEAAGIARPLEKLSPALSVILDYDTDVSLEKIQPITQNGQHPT
#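 Inducible HEK293 T-REx D1 cells, force-coupled to calcium signalling, were plated at 4000 cells/well with tetracycline and held overnight at 30 C. After no-wash calcium dye loading, compound-evoked calcium rise over 180 s flagged agonists.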
# D1 antag = human D1 dopamine receptor antagonism; P21728; HEK293 TREx D1 cells, calcium flux, dopamine EC80; active compounds read low; activity change, negative = inhibition, % at 10 µM; 360,000 compounds, 3.2% hits; in the data active = activity change below about -30%; note: % is set by controls: 0 for no effect and ±100 for the full control effect
#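 Kinetic fluorescence of a calcium dye serves as the read-out. D1-expressing Hek293 Trex cells, induced overnight at 30 C, are exposed to compound for 180 s before an EC80 dopamine addition, then read 180 s further.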
# D1 PAM = enhances dopamine response at the human D1 receptor; 360,000 compounds, 0.036% hits; AID 504651; HEK293 TREx D1 cells, calcium flux, dopamine EC20 potentiation; potentiation, % at 10 µM; in the data active = potentiation above about 30%; note: 0% is about no effect
# Numbers without * were called inactive; ? = inconclusive; / = no result given; ! = not active in a repeat.
SMILES,D3 antag,DRD3 agonist,D1 ag,D1 antag,D1 PAM
NC(=O)N/N=C/c1ccc(-c2ccc([N+](=O)[O-])cc2)o1,-7,-1,20,-4,-7
CCOc1ccc(-c2cc(-c3nc(-c4ccc(C)cc4)no3)[nH]n2)cc1,/,-12,1,0,-3
OC(COc1ccc(Cl)cc1)CN1CCN(c2ccccc2)CC1 (centres undefined),-87*,-2,3,-16,-3
COc1ccccc1NC(=S)N(Cc1cccs1)C1CCCC1,-4,-2,0,-4,-1
C=C1C(=O)CC2=C1[C@](Cc1ccc(F)cc1)(C(=O)OC)N(C(=O)c1ccccc1)C2,16,-5,/,/,/
CCc1cccc(NC(=O)Cn2cc(C(=O)c3ccncc3)c(=O)c3cc(C)c(C)cc32)c1,/,-8,0,24,-2
Cc1ccc(NC(=O)C2=C(O)c3sccc3N(C)S2(=O)=O)cc1,?,0,0,-6,-4
O=C1NC[C@H](Cc2ccc(O)cc2)N(C[C@H]2CCCN2C[C@H](Cc2ccc(O)cc2)N2C[C@H](Cc3ccc(O)cc3)N(CCc3ccccc3)C(=O)C2=O)C1=O,-70*,-2,/,/,/
Cc1ccc(-n2ncc(C(=O)Nc3ccc4c(c3)OCCO4)c2C2CCN(C(=O)OC(C)(C)C)CC2)cc1,/,3,1,-12,-5
CC(C)(C)c1ccc(-c2nc(C#N)c(NCCCn3ccnc3)o2)cc1,3,-16,36*,-5,-5
O=C(Nc1ccccc1)c1nc[nH]c1C(=O)NCCNC(=O)c1[nH]cnc1C(=O)Nc1ccccc1,134,69*,/,/,/
COc1cccc(NC(=O)N(Cc2cc3cc(C)cc(C)c3[nH]c2=O)CC2COCCO2)c1 (centres undefined),16,11,0,-32*,2
O=C(O)CCN1C(=O)/C(=C/c2ccc(-c3nc4ccccc4s3)o2)SC1=S,-29,-3,28,98,5
CC(C)CC(=O)NC(=S)Nc1ccc(NC(=O)c2ccco2)cc1,14,7,11,-36*,-3
C=C1C(=O)C=C2CN(C(=O)c3ccccc3)[C@@](Cc3ccc(F)cc3)(C(=O)OC)[C@@H]12,-99*,-31,90*,-35*,5
COc1cccc(OC2(C)CCN(Cc3ccc(-c4ccccn4)cc3)C2)c1 (centres undefined),?,2,/,/,/
Cc1cc2nc(-c3ccc[nH]c3=O)n(Cc3ccc(F)cc3)c2cc1C,?,-13,4,-11,-1
COc1ccccc1CNC(=O)CN1N=C(c2ccccc2)CCC1=O,/,-11,-3,12,-1
COc1ccc(CCN(Cc2ccccn2)C(=S)Nc2ccccc2C)cc1OC,28,-2,6,3,-4
CCC(NC(=S)NCc1ccc(F)cc1)c1ccc(C)cc1 (centres undefined),-11,-19,60*,-3,-1
Cc1ccc(-n2ncc3c(NCc4ccccc4)ncnc32)cc1,3,3,1,3,1
O=C(C1=C(O)C(=O)N(c2nccs2)C1c1ccccc1)c1cc2ccccc2o1 (centres undefined),2,0,107*,-14,0
O=C(CCn1ccc2cc(S(=O)(=O)N3CCCC3)ccc21)NCc1cccc(F)c1,-1,4,1,-33*!,0
CC(Sc1nc(=O)cc(N)n1CCc1ccccc1)C(=O)Nc1cccc(Cl)c1 (centres undefined),/,6,2,6,-5
CCc1ccccc1NC(=O)Cn1c(=O)n(CCCCCC(=O)NCc2ccc(C)cc2)c(=O)c2sccc21,/,-9,5,-1,1
SMILES,D3 antag,DRD3 agonist,D1 ag,D1 antag,D1 PAM
Cc1cccc(CNC(=O)c2ccc3nc(-c4ccccc4)c(-c4ccccc4)nc3c2)c1,/,3,-1,-2,0
COC(=O)Cc1ccc(OC2(C)CCN(Cc3ccccc3)C2)cc1 (centres undefined),-89*,-12,/,/,/
O=C(Nc1ccc(Br)cn1)c1ccc(COc2c(F)c(F)cc(F)c2F)o1,-13,-5,32*,-6,/
CCn1c(SCC(=O)N(C)C2CCS(=O)(=O)C2)nnc1-c1ccccc1 (centres undefined),1,6,2,-64*,-13
S=C(NCc1ccc(Cl)cc1Cl)Nc1ccccc1,3,13,26,-31*,-7
Cc1c(C(=O)N2CCCCCC2)c(S(=O)(=O)Nc2ccc(OC(F)(F)F)cc2)c(C)n1C,/,8,9,4,2
CC(O)CNCCOc1ccccc1OCc1ccccc1 (centres undefined),-80*,-15,8,-17,-7
CCc1ccccc1NS(=O)(=O)c1ccc2[nH]cc(C(=O)N(CC(C)C)CC(C)C)c(=O)c2c1,/,0,0,-54*,0
CC1CCN(C(=O)c2ccc(NS(=O)(=O)c3ccccc3)cc2)CC1,-5,3,7,-32*,-8
COc1ccccc1/C=C\C(=O)NCC(=O)N/N=C(/C)c1cccc([N+](=O)[O-])c1,1,-14,-1,-65*,-2
C=CCN(CC=C)CCOc1cccc(Oc2ccccc2)c1,-50*,-1,1,4,-1
C(=N\N1CCN(Cc2ccccc2)CC1)/c1cccs1,-73*,1,1,0,-7
Cc1ccc(Nc2nc(N3CCOCC3)nc(N3CCOCC3)n2)cc1,9,-2,0,5,2
CC1=C(C)/C(=N\OS(=O)(=O)c2ccccc2)C=CC1=O,-89*,-5,3,1,-4
COc1ccc(-c2cnc3c(NC(C)=O)cc(-c4ccc(C(=O)NC5CC5)cc4)cn23)cc1OC,226,36*,/,/,/
Cc1ccc(C)c(SCC(=O)NNC(=O)c2ccccc2)c1,4,19,5,-18,3
Cc1c(Cl)cccc1NC(=O)CCOc1ccccc1,/,-16,-1,-20,3
Cc1ccccc1Cn1c(COc2ccc(Cl)cc2)nc2ccccc21,/,-13,62*,-65*,-3
CCOC(=O)N1CCN(C(=O)c2ccc3c(=O)n(-c4ccc(OC)cc4)c(=S)[nH]c3c2)CC1,-2,-2,1,0,1
COCCn1c(SCCN2CCCCC2)nc2ccccc2c1=O,-65*,-6,0,4,2
CCn1c(C)nnc1SCC(=O)Nc1ccc(C(C)=O)cc1,1,-2,4,58,0
O=C(Nc1ccc(C(F)(F)F)cc1)c1ccccc1,-20,-4,1,-49*,-12
Cc1cc(/C=C2\C(=N)N3C(SCc4ccccc4)=NSC3=NC2=O)c(C)n1Cc1ccccc1,9,10,2,2,1
CC1CCc2c(sc(NC(=O)c3ccc(Cn4cc([N+](=O)[O-])cn4)o3)c2C#N)C1 (centres undefined),-69*,-9,1,-5,-2
